In the library only some 10% were active in any assay of this set; here they are far more common.
G9a block – qHTS Assay for Inhibitors of Histone Lysine Methyltransferase G9a. Histone-lysine N-methyltransferase EHMT2 (Homo sapiens), Q96KQ7. G9a H3K9 monomethylation, AlphaScreen, 2 h. Potency, µM (highest dose often 102 µM), actives largely listed as inhibitors. hit rate 8.8% among 350,000; also: nearly all actives have a fitted effect of over 75% in size
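Chemiluminescent proximity detection of H3K9 monomethylation, read after 10 min bead incubation in the dark. Reaction: 20 nM G9a, 500 nM biotin-H3K9 peptide, 20 uM SAM cofactor, 2 h, room temperature, following 15 min enzyme-compound preincubation.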
JMJD2A Tudor inh – qHTS Assay for Inhibitors of JMJD2A-Tudor Domain | AlphaScreen JMJD2A-Tudor / H3K4me3 peptide binding | AID 504339, 2011 | hit rate 4.4% among 390,000 | Lysine-specific demethylase 4A (Homo sapiens), O75164 | Potency, µM (series often up to 114 µM), usual class: inhibitors; also: nearly all actives have a fitted effect of over 50% in size
Six1-Eya2 inh – qHTS Assay for Inhibitors of the Six1/Eya2 Interaction; activity change, % (concentration not given with the values); Homeobox protein SIX1 (Homo sapiens) + Protein phosphatase EYA2 (Homo sapiens), …; hit rate 0.56% among 360,000; AlphaScreen GST-Six1/His-Eya2 binding, biochemical; active compounds read low; AID 651725, 2012; in the data active = activity change below about -65%; inconclusive = mostly about -30% to -63%
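AlphaScreen with GST-Six1 and His-Eya2 (5X mix: 250 nM and 500 nM), glutathione donor and nickel acceptor beads; buffer 50 mM Tris pH 8.0, 300 mM NaCl, 1 mM TCEP; 1 h at 37 C in the dark.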
CtBP-E1A inh – qHTS Assay for Inhibitors of the CtBP/E1A Interaction; CtBP / adenovirus E1A interaction (AlphaScreen); AlphaScreen GST-E1A/His-CtBP binding, 1536-well; active compounds read low; activity change, % (concentration not given with the values); hit rate 0.49% among 340,000; in the data active = activity change below about -65%; inconclusive = mostly about -30% to -63%
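In 5 uL wells, 23 nL compound meets equimolar GST-E1A and His-CtBP (5X stock 125 nM each) for 2 h, 37 °C. Beads (5X, 50 ug/mL) then 1 h, 37 °C, dark.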
HP1b binding inh – HTS for Inhibitors of HP1-beta Chromodomain Interactions with Methylated Histone Tails. Potency, µM (highest dose often 114 µM), most hits filed as inhibitors. Chromobox protein homolog 1 (Homo sapiens), P83916. AlphaScreen HP1-beta / biotin-H3K9me3 peptide binding. AID 540317, 2011. hit rate 0.56% among 390,000; also: nearly all actives have a fitted effect of over 70% in size
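AlphaScreen: HP1-beta (50 nM) preformed 30 min with biotin-H3(1-18)K9me3 peptide (50 nM) in PBS pH 7.4, 0.01% Tween-20. Compound added for 30 min at RT, then streptavidin donor/nickel chelate acceptor beads (10 ug/mL) for 30 min.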
BAZ2B block – qHTS Assay for Inhibitors of BAZ2B; Bromodomain adjacent to zinc finger domain protein 2B (Homo sapiens), Q9UIF8; AlphaScreen BAZ2B-H3K14Ac peptide displacement; AID 504333, 2011; hit rate 4.4% among 360,000; Potency, µM (titrated, usually from 114 µM), usual class: inhibitors; also: nearly all actives have a fitted effect of over 60% in size
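AlphaScreen displacement of biotin-H3(5-23)K14Ac peptide (50 nM final) from BAZ2B (50 nM final) in PBS pH 7.4, 0.01% Tween-20; complex preformed 30 min RT, then compounds (top 110 uM) 30 min RT, beads 20 min dark.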
Hits are given with their value; ! = not confirmed by another sample. Unless noted, calls follow the shape of the dose curve; as a rule, active = well fitted inhibition curve with a large enough effect; inconclusive = small, poorly fitted or top-dose-only effect; inactive = no such curve, though single readings can be large or run the other way.

Cc1ccccc1OCC(O)Cn1c(SC(C)C)nc2c1c(=O)[nH]c(=O)n2C (stereo not drawn) was read as G9a block 3.55µM, JMJD2A Tudor inh inconclusive, Six1-Eya2 inh inactive, CtBP-E1A inh inactive, HP1b binding inh inactive and BAZ2B block inactive.
`CC1=C(C(=O)Nc2ccccc2)C(c2ccco2)C(C#N)=C(SCC(=O)Nc2cccc(C)c2C)N1` (stereo not drawn) gave G9a block inconclusive, JMJD2A Tudor inh inactive, Six1-Eya2 inh inactive, CtBP-E1A inh inactive, HP1b binding inh inactive and BAZ2B block inactive.
For O=C(c1ccccc1)c1ccccn1 the results were G9a block inactive, JMJD2A Tudor inh inactive, Six1-Eya2 inh inactive, CtBP-E1A inh inactive, HP1b binding inh inactive and BAZ2B block inactive.
Screening CS(=O)(=O)Nc1ccc([N+](=O)[O-])cc1OC1CCCCC1 returned G9a block inactive.
Screening CO[C@H]1C([C@@]2(C)O[C@@H]2CC=C(C)C)[C@]2(CC[C@H]1OC(=O)/C=C/C=C/C=C/C=C/C(=O)O)CO2 (stereo partly drawn) returned G9a block 22µM.
For C/C(=N\NC(=O)COc1ccc(C(C)(C)C)cc1)c1ccc(N2CCOCC2)cc1 the results were G9a block 10µM, JMJD2A Tudor inh inactive, Six1-Eya2 inh inactive, HP1b binding inh inactive and BAZ2B block inactive.
CS(=O)(=O)Nc1ccc([N+](=O)[O-])cc1Oc1ccccc1 was read as G9a block 32µM!, JMJD2A Tudor inh inactive, Six1-Eya2 inh inactive, CtBP-E1A inh inactive, HP1b binding inh inactive and BAZ2B block inactive.
Screening CC1=NOC(=O)/C1=C\c1ccc2c(c1)OCO2 returned G9a block inconclusive, JMJD2A Tudor inh inactive, Six1-Eya2 inh inactive, CtBP-E1A inh inactive, HP1b binding inh inactive and BAZ2B block inconclusive.
Screening CCOC(=O)N1CCN(C(=O)c2cn(C)c(=O)c3c2c2ccccc2n3C)CC1 returned G9a block inactive, JMJD2A Tudor inh inactive, Six1-Eya2 inh inactive, CtBP-E1A inh inactive, HP1b binding inh inactive and BAZ2B block inactive.
`COc1ccc(NC(=O)Cn2cc(C(=O)c3ccccc3OC)c(=O)c3ccc(C)nc32)cc1OC` gave G9a block inactive, JMJD2A Tudor inh inactive, HP1b binding inh inactive and BAZ2B block inconclusive.
`Cc1sc(NC(=O)COc2cccc(-n3cnnn3)c2)c(C#N)c1C` gave G9a block inactive, JMJD2A Tudor inh inactive, Six1-Eya2 inh inactive, CtBP-E1A inh inactive, HP1b binding inh inactive and BAZ2B block inactive.
`COc1ccc(NC(=O)CN(C)CC(=O)N2CCCCCC2)cc1` gave G9a block 56µM, JMJD2A Tudor inh 14µM, Six1-Eya2 inh inactive, CtBP-E1A inh inactive, HP1b binding inh inactive and BAZ2B block inactive.
`Cn1c2c(c(=O)[nH]c1=O)C(c1ccc(O)cc1)C1=C(N2)c2ccccc2C1=O` (stereo not drawn) gave G9a block 35µM, JMJD2A Tudor inh 50µM, Six1-Eya2 inh inactive, CtBP-E1A inh inactive, HP1b binding inh 35µM and BAZ2B block inactive.
`CC(O)CNc1nc2sc3c(c2c(=O)n1CCc1ccccc1)CCCCC3` (stereo not drawn) gave G9a block 50.1µM, JMJD2A Tudor inh inconclusive, Six1-Eya2 inh inactive, CtBP-E1A inh inactive, HP1b binding inh inconclusive and BAZ2B block inconclusive.

Compound activity as filed in PubChem.
